Entries with a potency or affinity are not part of this list. Only a part of the results of these assays is listed, not drawn at random.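 Tested at 5 concentrations; 48 h exposure; 96-well plates; endpoints linearly interpolated, else capped at highest concentration. Here, GI50 denotes the concentration required for 50% inhibition of growth.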
Tests used:
Test in all cases: NCI tumour cell line growth inhibition, 48 h
[1] = test system: DMS-273
[2] = test system: LXFL 529
[3] = test system: RXF 631
[4] = test system: SNB-78
[5] = test system: XF498
[6] = test system: DLD-1
[7] = test system: HOP-18
[8] = test system: KM-20L2

Row | Substance | GI50 [1] | GI50 [2] | GI50 [3] | GI50 [4] | GI50 [5] | GI50 [6] | GI50 [7] | GI50 [8]
1 | cis-Bis[[(trimethylsilyl)methyl]amino]tetrachloroplatinum(IV), CHEMBL2146191 | 12.1 µM | 2.15 µM | 3.41 µM | 7.36 µM | 11 µM |  |  | 
2 | [Bis(aminomethyl)tetramethylenesilane]tetrachloropaltinum(IV), CHEMBL2146189 |  | 12.2 µM | 7.26 µM |  | 3.56 µM | 11.8 µM | 24.3 µM | 2.99 µM
3 | [Bis(aminomethyl)tetramethylenesilane]dichloropaltinum(II), CHEMBL2146205 | 14.6 µM | 27.4 µM | 49.3 µM |  | 28 µM | 39.1 µM | 43.5 µM | 24.4 µM
4 | [Bis(aminomethyl)dimethylsilane]tetrachloroplatinum(IV), CHEMBL2146190 | 1.02 µM | 14.2 µM | 34.9 µM | 3.22 µM | 2.9 µM | 12.8 µM |  | 3.58 µM
5 | [Bis(aminomethyl)pentamethylenesilane]tetrachloropaltinum(IV), CHEMBL2146204 |  | 4.97 µM | 4.63 µM |  | 2.86 µM | 4.58 µM | 42.6 µM | 3.14 µM
6 | [Bis(aminomethyl)diethylsilane]tetrachloroplatinum(IV), CHEMBL2146203 |  | 4.34 µM | 4.21 µM |  | 2.77 µM | 8.65 µM | 13 µM | 1.45 µM
7 | CISPLATIN, CHEMBL11359 |  | 4.83 µM |  | 1.49 µM |  | 6.03 µM | 7.71 µM | 7.48 µM
8 | [Bis(aminomethyl)ethylmethylsilane]tetrachloroplatinum(IV), CHEMBL2146192 | 0.587 µM | 6.22 µM | 14.3 µM | 3.35 µM | 4.22 µM |  |  | 
9 | mu-(1,7-nanodiamine-N,N')bis-(cis-aminedichloroplatimum (II)), CHEMBL2146215 | 4.54 µM | 46.2 µM | 47.2 µM | 48.8 µM |  | 36.2 µM | 84.1 µM | 35.9 µM
10 | [Bis(aminomethyl)pentamethylenesilane]dichloropaltinum(II), CHEMBL2146202 |  | 12.9 µM | 18.4 µM |  | 11.5 µM | 31.1 µM | 37.7 µM | 12.2 µM
11 | [Bis(aminomethyl)dimethylsilane]dichloroplatinum (II), CHEMBL2146201 | 5.62 µM | 44.2 µM | > 100 µM | 16.7 µM | 17.2 µM |  |  | 
